# Measurements: the supplement of paper PMC4022240
# ± gives the standard deviation.
# T1: HaloTag-ATRX ADD domain (163-292)
# T1 chain: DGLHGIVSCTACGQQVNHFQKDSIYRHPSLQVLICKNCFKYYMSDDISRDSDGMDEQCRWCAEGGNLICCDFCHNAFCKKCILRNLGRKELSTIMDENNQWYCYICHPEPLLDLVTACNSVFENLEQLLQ
# What was measured:
# Assay in all cases: peptide microarray binding signal (635 nm), min-max normalized on array (fraction of array maximum); higher = stronger binding
# Conditions in all cases: peptide region: H3 1-13
# [1] = target: T1, HaloTag-ATRX ADD domain (163-292)
# Protocol: (§1)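 Histone 13-mer peptides were synthesized as cellulose conjugates with a C-terminal 20-atom PEG linker and printed in triplicate on nitrocellulose. The sequence given is the unmodified backbone; PTMs (Kme1/2/3, Kac, Sph/Tph, Rme/Rme2a/Rme2s, Rcit) are listed in the label and the 'peptide modifications' condition. Slides were probed at 4 °C for 1 h with biotin-labelled (HQ)5-HaloTag reader fusions (ATRX-ADD, ING2-PHD) then streptavidin-Alexa647, or with rabbit histone antibodies then anti-rabbit Alexa647. The mean 635 nm signal of the triplicate spots was scaled 0-1 between the lowest and highest values on each array.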
# [2] = target: HaloTag-ING2 PHD (mouse Ing2 200-280)
# Protocol: as §1
# [3] = target: anti-H3K4me3 antibody ab8580
# Protocol: as §1
# [4] = target: anti-H3K9me3 antibody ab8898
# Protocol: as §1
# [5] = peptide modifications: H3R2cit, binder concentration: 1:2,000 dilution
# [6] = peptide modifications: H3R2cit, binder concentration: 1:10,000 dilution
# [7] = peptide modifications: H3R2me2a H3K4ac, binder concentration: 1:2,000 dilution
# [8] = peptide modifications: H3R2me2a H3K4ac, binder concentration: 1:10,000 dilution
# [9] = peptide modifications: H3R2cit H3T6ph, binder concentration: 1:2,000 dilution
# [10] = peptide modifications: H3R2cit H3T6ph, binder concentration: 1:10,000 dilution
# [11] = peptide modifications: H3R2me1 H3K9me2, binder concentration: 1:2,000 dilution
# [12] = peptide modifications: H3R2me1 H3K9me2, binder concentration: 1:10,000 dilution
# [13] = peptide modifications: H3R2me1 H3T6ph, binder concentration: 1:2,000 dilution
# [14] = peptide modifications: H3R2me1 H3T6ph, binder concentration: 1:10,000 dilution
# [15] = peptide modifications: H3R2me1 H3K4ac, binder concentration: 1:2,000 dilution
# [16] = peptide modifications: H3R2me1 H3K4ac, binder concentration: 1:10,000 dilution
# [17] = peptide modifications: H3R2me1 H3K4me3, binder concentration: 1:2,000 dilution
# [18] = peptide modifications: H3R2me1 H3K4me3, binder concentration: 1:10,000 dilution
# [19] = peptide modifications: H3R2cit H3T3ph, binder concentration: 1:2,000 dilution
# [20] = peptide modifications: H3R2cit H3T3ph, binder concentration: 1:10,000 dilution
# [21] = peptide modifications: H3R2me1 H3K9ac, binder concentration: 1:2,000 dilution
# [22] = peptide modifications: H3R2me1 H3K9ac, binder concentration: 1:10,000 dilution
# [23] = peptide modifications: H3R2me2a H3K4me1, binder concentration: 1:2,000 dilution
# [24] = peptide modifications: H3R2me2a H3K4me1, binder concentration: 1:10,000 dilution
binder,measurement,setting,value
ARTKQTARKSTGG [H3 1-13 A Rcit T K Q T A R K S T G G],peptide microarray binding signal,"[1]; peptide modifications: H3R2cit, binder concentration: 50 nM",0.00937 ± 0.00037
same,peptide microarray binding signal,"[1]; peptide modifications: H3R2cit, binder concentration: 500 nM",0.0298 ± 0.0055
same,peptide microarray binding signal,"[2]; peptide modifications: H3R2cit, binder concentration: 10 nM",0.012 ± 0.0023
same,peptide microarray binding signal,"[2]; peptide modifications: H3R2cit, binder concentration: 100 nM",0.0101 ± 0.001
same,peptide microarray binding signal,[3]; [5],0.00315 ± 0.00061
same,peptide microarray binding signal,[3]; [6],0.00126 ± 0.00016
same,peptide microarray binding signal,[4]; [5],0.00101 ± 0.00014
same,peptide microarray binding signal,[4]; [6],0.000577 ± 1.6e-05
ARTKQTARKSTGG [H3 1-13 A Rme2a T Kac Q T A R K S T G G],peptide microarray binding signal,"[1]; peptide modifications: H3R2me2a H3K4ac, binder concentration: 50 nM",0.0125 ± 0.00079
same,peptide microarray binding signal,"[1]; peptide modifications: H3R2me2a H3K4ac, binder concentration: 500 nM",0.0335 ± 0.0053
same,peptide microarray binding signal,"[2]; peptide modifications: H3R2me2a H3K4ac, binder concentration: 10 nM",0.0118 ± 0.0039
same,peptide microarray binding signal,"[2]; peptide modifications: H3R2me2a H3K4ac, binder concentration: 100 nM",0.0337 ± 0.0021
same,peptide microarray binding signal,[3]; [7],0.00455 ± 0.00093
same,peptide microarray binding signal,[3]; [8],0.00639 ± 0.00058
same,peptide microarray binding signal,[4]; [7],0.0124 ± 0.0014
same,peptide microarray binding signal,[4]; [8],0.0053 ± 0.00063
ARTKQTARKSTGG [H3 1-13 A Rcit T K Q Tph A R K S T G G],peptide microarray binding signal,"[1]; peptide modifications: H3R2cit H3T6ph, binder concentration: 50 nM",0.00621 ± 0.00039
same,peptide microarray binding signal,"[1]; peptide modifications: H3R2cit H3T6ph, binder concentration: 500 nM",0.0199 ± 0.0043
same,peptide microarray binding signal,"[2]; peptide modifications: H3R2cit H3T6ph, binder concentration: 10 nM",0.00382 ± 0.00065
same,peptide microarray binding signal,"[2]; peptide modifications: H3R2cit H3T6ph, binder concentration: 100 nM",0.0157 ± 0.0039
same,peptide microarray binding signal,[3]; [9],0.00345 ± 0.00082
same,peptide microarray binding signal,[3]; [10],0.00348 ± 0.00034
same,peptide microarray binding signal,[4]; [9],0.00166 ± 0.00026
same,peptide microarray binding signal,[4]; [10],0.00173 ± 0.00011
ARTKQTARKSTGG [H3 1-13 A Rme T K Q T A R Kme2 S T G G],peptide microarray binding signal,"[1]; peptide modifications: H3R2me1 H3K9me2, binder concentration: 50 nM",0.151 ± 0.01
same,peptide microarray binding signal,"[1]; peptide modifications: H3R2me1 H3K9me2, binder concentration: 500 nM",0.167 ± 0.011
same,peptide microarray binding signal,"[2]; peptide modifications: H3R2me1 H3K9me2, binder concentration: 10 nM",0.047 ± 0.0094
same,peptide microarray binding signal,"[2]; peptide modifications: H3R2me1 H3K9me2, binder concentration: 100 nM",0.0747 ± 0.029
same,peptide microarray binding signal,[3]; [11],0.00563 ± 0.00089
same,peptide microarray binding signal,[3]; [12],0.00873 ± 0.0023
same,peptide microarray binding signal,[4]; [11],0.022 ± 0.012
same,peptide microarray binding signal,[4]; [12],0.0186 ± 0.014
ARTKQTARKSTGG [H3 1-13 A Rme T K Q Tph A R K S T G G],peptide microarray binding signal,"[1]; peptide modifications: H3R2me1 H3T6ph, binder concentration: 50 nM",0.00589 ± 0.00086
same,peptide microarray binding signal,"[1]; peptide modifications: H3R2me1 H3T6ph, binder concentration: 500 nM",0.00971 ± 0.00097
same,peptide microarray binding signal,"[2]; peptide modifications: H3R2me1 H3T6ph, binder concentration: 10 nM",0.00269 ± 4e-05
same,peptide microarray binding signal,"[2]; peptide modifications: H3R2me1 H3T6ph, binder concentration: 100 nM",0.0186 ± 0.0023
same,peptide microarray binding signal,[3]; [13],0.000774 ± 4.3e-05
same,peptide microarray binding signal,[3]; [14],0.000799 ± 2.2e-05
same,peptide microarray binding signal,[4]; [13],0.0018 ± 6.1e-05
same,peptide microarray binding signal,[4]; [14],0.000634 ± 1.2e-05
ARTKQTARKSTGG [H3 1-13 A Rme T Kac Q T A R K S T G G],peptide microarray binding signal,"[1]; peptide modifications: H3R2me1 H3K4ac, binder concentration: 50 nM",0.00636 ± 0.00044
same,peptide microarray binding signal,"[1]; peptide modifications: H3R2me1 H3K4ac, binder concentration: 500 nM",0.00867 ± 0.00048
same,peptide microarray binding signal,"[2]; peptide modifications: H3R2me1 H3K4ac, binder concentration: 10 nM",0.0133 ± 0.0026
same,peptide microarray binding signal,"[2]; peptide modifications: H3R2me1 H3K4ac, binder concentration: 100 nM",0.0738 ± 0.0056
same,peptide microarray binding signal,[3]; [15],0.00115 ± 0.0001
same,peptide microarray binding signal,[3]; [16],0.001541 ± 1.5e-05
same,peptide microarray binding signal,[4]; [15],0.00402 ± 0.0014
same,peptide microarray binding signal,[4]; [16],0.0011 ± 2.2e-05
ARTKQTARKSTGG [H3 1-13 A Rme T Kme3 Q T A R K S T G G],peptide microarray binding signal,"[1]; peptide modifications: H3R2me1 H3K4me3, binder concentration: 50 nM",0.00765 ± 0.00016
same,peptide microarray binding signal,"[1]; peptide modifications: H3R2me1 H3K4me3, binder concentration: 500 nM",0.0187 ± 0.00094
same,peptide microarray binding signal,"[2]; peptide modifications: H3R2me1 H3K4me3, binder concentration: 10 nM",0.267 ± 0.048
same,peptide microarray binding signal,"[2]; peptide modifications: H3R2me1 H3K4me3, binder concentration: 100 nM",0.215 ± 0.13
same,peptide microarray binding signal,[3]; [17],0.449 ± 0.19
same,peptide microarray binding signal,[3]; [18],0.243 ± 0.053
same,peptide microarray binding signal,[4]; [17],0.106 ± 0.018
same,peptide microarray binding signal,[4]; [18],0.0312 ± 0.0012
ARTKQTARKSTGG [H3 1-13 A Rcit Tph K Q T A R K S T G G],peptide microarray binding signal,"[1]; peptide modifications: H3R2cit H3T3ph, binder concentration: 50 nM",0.00364 ± 0.00018
same,peptide microarray binding signal,"[1]; peptide modifications: H3R2cit H3T3ph, binder concentration: 500 nM",0.0133 ± 0.0009
same,peptide microarray binding signal,"[2]; peptide modifications: H3R2cit H3T3ph, binder concentration: 10 nM",0.00125 ± 3.1e-05
same,peptide microarray binding signal,"[2]; peptide modifications: H3R2cit H3T3ph, binder concentration: 100 nM",0.0167 ± 0.011
same,peptide microarray binding signal,[3]; [19],0.00283 ± 0.00066
same,peptide microarray binding signal,[3]; [20],0.00126 ± 8.7e-05
same,peptide microarray binding signal,[4]; [19],0.000846 ± 7.1e-05
same,peptide microarray binding signal,[4]; [20],0.000807 ± 2.9e-05
ARTKQTARKSTGG [H3 1-13 A Rme T K Q T A R Kac S T G G],peptide microarray binding signal,"[1]; peptide modifications: H3R2me1 H3K9ac, binder concentration: 50 nM",0.0167 ± 0.0025
same,peptide microarray binding signal,"[1]; peptide modifications: H3R2me1 H3K9ac, binder concentration: 500 nM",0.121 ± 0.14
same,peptide microarray binding signal,"[2]; peptide modifications: H3R2me1 H3K9ac, binder concentration: 10 nM",0.0337 ± 0.00085
same,peptide microarray binding signal,"[2]; peptide modifications: H3R2me1 H3K9ac, binder concentration: 100 nM",0.0529 ± 0.0063
same,peptide microarray binding signal,[3]; [21],0.0105 ± 0.0012
same,peptide microarray binding signal,[3]; [22],0.00999 ± 0.00055
same,peptide microarray binding signal,[4]; [21],0.085 ± 0.13
same,peptide microarray binding signal,[4]; [22],0.0364 ± 0.046
ARTKQTARKSTGG [H3 1-13 A Rme2a T Kme Q T A R K S T G G],peptide microarray binding signal,"[1]; peptide modifications: H3R2me2a H3K4me1, binder concentration: 50 nM",0.0111 ± 0.00026
same,peptide microarray binding signal,"[1]; peptide modifications: H3R2me2a H3K4me1, binder concentration: 500 nM",0.0211 ± 0.001
same,peptide microarray binding signal,"[2]; peptide modifications: H3R2me2a H3K4me1, binder concentration: 10 nM",0.00585 ± 0.00028
same,peptide microarray binding signal,"[2]; peptide modifications: H3R2me2a H3K4me1, binder concentration: 100 nM",0.0274 ± 0.013
same,peptide microarray binding signal,[3]; [23],0.0329 ± 0.01
same,peptide microarray binding signal,[3]; [24],0.0417 ± 0.011
same,peptide microarray binding signal,[4]; [23],0.00468 ± 0.00097
same,peptide microarray binding signal,[4]; [24],0.00352 ± 0.00019
